Test system: Plasmodium falciparum NF54
Experiment: growth inhibition relative to untreated control; higher = more inhibition
Settings: 72 h
How it was run: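 P. falciparum NF54 ring stages (1% hematocrit, 1% parasitemia, 100 μL/well in 96-well half-area dark plates) were exposed for 72 h at 37 °C to single 5 μM or 1 μM doses of Pathogen Box compounds. The medium was minimal RPMI or minimal RPMI plus chorismate end-products (2.2 μM folate, 7.3 μM pABA, 7.3 μM pHBA, 111 μM tyrosine, 90 μM phenylalanine, tryptophan). Growth inhibition was read by SYBR Green, normalised to untreated controls, with uninfected erythrocytes as background.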

[1] = 1 µM, MM + chorismate end-products (CM screening medium)
[2] = 5 µM, MM + chorismate end-products (CM screening medium)

| SMILES | growth inhibition [1] [%] | growth inhibition (1 µM, minimal medium (MM)) [%] | growth inhibition [2] [%] | growth inhibition (5 µM, minimal medium (MM)) [%] |
| --- | --- | --- | --- | --- |
| CCc1c(C)nc(-n2nc(C)cc2NC(=O)c2ccccc2SC)[nH]c1=O | 72.1 | 60.2 | 86.1 | 79.9 |
| CC1(C)Cc2c(c(N3CCOCC3)nc3snc(Br)c23)CO1 | 79.2 | 74.4 | 53.9 | 19.1 |
| CCOC(=O)NC(=O)c1ccsc1NC(=O)c1nc2ccccc2s1 | 36.1 | < 0 | < 0 | < 0 |
| COc1cc(-c2cc(-c3ccc(S(C)(=O)=O)cc3)cnc2N)ccc1O | > 100 | > 100 | 96.8 | 96 |
| CC[C@@H](CO)NCCN[C@@H](CC)CO | 12.3 | 28.8 | 0.997 | 3.8 |
| c1ccc(Oc2ccc(-c3cc(C4CCOCC4)[nH]n3)cc2)cc1 | 1.03 | < 0 | < 0 | < 0 |
| Oc1c(I)cc(I)c2cccnc12 | 39.4 | 9.57 | < 0 | < 0 |
| NCC(=O)N1CCn2c(nc(-c3ccccc3)c2Nc2ccc3c(c2)OCO3)C1 | 99.3 | > 100 | > 100 | 93.2 |
| Nc1ncnc2c1c(Cc1cccc3ccccc13)nn2CC1CCNCC1 | 18.3 | 59.9 | 19.1 | < 0 |
| Cc1nc2ccccn2c1C(=O)NCc1ccc(Cl)cc1 | 1.31 | < 0 | 31 | 10.3 |
| Nc1ncc(Br)cc1-c1nc2cc(Cl)cnc2[nH]1 | 61.7 | < 0 | 67.3 | 89.1 |
| O=C(NC1CCCCC1)N1CCN(Cc2ccc3c(c2)OCO3)CC1 | < 0 | < 0 | < 0 | < 0 |
| CCCCS(=O)(=O)Nc1ccc2cnn(C)c2c1 | 3.73 | < 0 | 13.4 | 1.13 |
| Nc1ncnc2c1ncn2C[C@@H](O)[C@@H](O)C(=O)O | 44.8 | 43 | 48.6 | < 0 |
| CCc1ccc(S(=O)(=O)Nc2cc(CN3CCN(CCC(C)C)CC3)ccc2C)cc1 | 31.6 | 4.88 | 64.6 | 13.6 |
| O=C(Nc1c(O)cccc1-c1nc2c(C(=O)O)cccc2o1)c1cc(-c2ccccc2)on1 | > 100 | < 0 | < 0 | < 0 |
| Clc1ccc(-n2cc(COc3ccnc4ccccc34)nn2)cc1 | 4.03 | < 0 | 32.4 | 16 |
| c1ccc(C[C@@H]2CN(c3nccc(Oc4ccc(-n5ccnc5)cc4)n3)CCN2)cc1 | 98.3 | 97.5 | 95.3 | 95.3 |

| SMILES | growth inhibition [1] [%] | growth inhibition (1 µM, minimal medium (MM)) [%] | growth inhibition [2] [%] | growth inhibition (5 µM, minimal medium (MM)) [%] |
| --- | --- | --- | --- | --- |
| COc1cc(OC)cc(C(=O)NCC2Cc3cc(Cl)cc(-c4ccncc4)c3O2)c1 (centres undefined) | 91.9 | > 100 | 93 | 91.9 |
| Brc1c(-c2ccc3c(c2)OCO3)nc2ncccn12 | < 0 | < 0 | 29.5 | < 0 |
| Nc1ncc(-c2ccc(C(F)(F)F)nc2)cc1-c1ccc(C(F)(F)F)nc1 | 66.1 | 56.4 | 54.4 | 53.9 |
| O=C(Nc1cccc(-c2ccc(NCCCN3CCCC3)nc2)c1)c1ccccc1 | 96.3 | > 100 | 63.2 | 81.1 |
| CNC(=O)C1Cc2c([nH]c3cc(Cl)ccc23)C2(CCN(CCc3ccccc3)CC2)N1 (centres undefined) | 87 | > 100 | 92.8 | 94.4 |
| NCC(c1cccs1)S(=O)(=O)c1ccccc1 (centres undefined) | 36.2 | < 0 | < 0 | 4.01 |
| O=C(c1ccc(F)cc1)N(CCNc1ccccc1)c1ccccc1 | < 0 | < 0 | 58.9 | 4.16 |
| CC1CC1C(=O)NC1CCN(CC2(c3ccccc3)CCCCC2)CC1 (centres undefined) | 96.1 | 94.5 | 90.8 | 92 |
| CCn1ncc2c(NC3CCOCC3)c(CNC(=O)c3ccnn3C)c(C)nc21 | 63.5 | > 100 | 92.6 | 91.4 |
| O=[N+]([O-])c1cn2c(n1)OC[C@@H](OCc1ccc(OC(F)(F)F)cc1)C2 | 36.9 | 2.72 | < 0 | < 0 |
| CC(=O)NCC1CN(c2ccc(-c3ccc(CO)cc3)c(F)c2)C(=O)O1 (centres undefined) | < 0 | 7.91 | 31.4 | 17.6 |
| O=C(Nc1ccc(N2CCNCC2)cc1)c1ccn2ncc(-c3cccc(Cl)c3)c2n1 | > 100 | > 100 | > 100 | 99.8 |
| O=C(Nc1cccc(Cl)c1)c1cnc(N2CCN(c3ccncc3)CC2)c(Cl)c1 | 90.3 | > 100 | 99.9 | 87.9 |
| CC(=O)NC[C@H]1CN(c2ccc(N3CCSCC3)c(F)c2)C(=O)O1 | 21.8 | 32.5 | < 0 | < 0 |
| Cc1cc(C)n2nc(C(=O)Nc3cc(C(F)(F)F)ccc3N3CCOCC3)nc2n1 | 82.6 | 77.1 | 75.9 | 68.5 |
| CCCCc1ccc(C(=O)Nc2nccc3ccccc23)nc1 | 6.6 | < 0 | 11.6 | 18.4 |
| COc1ccc(OC(C)C(=O)Nc2ccc(Cl)cc2C)cc1 (centres undefined) | 30 | 15.2 | < 0 | < 0 |
| c1ccc(-c2nc(NC3CCCCC3)cc(C3CC3)n2)nc1 | 80.6 | 56.8 | 94.6 | 93.6 |

— the supplement of paper PMC6763611
